The source made the active and inactive calls. Unless noted, no rule for the calls is given here.
What was measured:
[1] = anti-His antibody binders, primary screen, artefact control for SMM control protein annotation, biochemical, small-molecule microarray, 635 nm fluorescence (AID 1128); settings: anti-His Alexa647 antibody binding, higher = more signal;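 also: score merges feature fluorescence with signal-to-noise for each printed compound spot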
[2] = test system: Human papillomavirus type 1a E7 protein (residues 1-88); experiment: HPV1a E7 small-molecule binders, primary screen, biochemical, small-molecule microarray, residues 1-88, 635 nm (AID 1129); settings: small-molecule microarray binding, fluorescence 635 nm; higher = more signal
[3] = biological target: Focal adhesion kinase 1 (Homo sapiens) (UniProt Q05397); experiment: small-molecule microarray binders of FAK, primary screen, biochemical, 635/667 nm fluorescence, BSA, DTT (AID 1130); settings: PTK2 binding, 635 nm fluorescence, higher = more signal;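 also: composite of spot emission at 667 nm and signal to noise over triplicate slides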
[4] = test system: Fibrinogen (Alexa647-labelled); experiment: fibrinogen binders on compound microarrays, profiling panel, artefact control for SMM control-protein annotation, biochemical, small-molecule microarray, 635/667 nm fluorescence (AID 1131); settings: fibrinogen-A647 binding fluorescence, higher = more signal;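 also: z-score merges 667 nm fluorescence with per-spot signal-to-noise over triplicate slides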
[5] = biological target: Follistatin (Homo sapiens) (UniProt P19883); experiment: follistatin binders on small-molecule microarrays, primary screen, biochemical, small-molecule microarray, 635/667 nm fluorescence (AID 1132); settings: FST binding, 635 nm fluorescence, higher = more signal
[6] = biological target: Fibroblast growth factor 2 (Homo sapiens) (UniProt P09038); experiment: FGF2 binders on small-molecule microarrays, primary screen, biochemical, small-molecule microarray, 635/667 nm fluorescence (AID 1133); settings: small-molecule microarray binding, FGF2, fluorescence 635/667; higher = more signal
[7] = mitochondrial membrane potential change in A549 cells, profiling panel, cell-based, JC-1 fluorescence, basal, 24 h, 100 nL (AID 1138); settings: higher = more signal;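 also: A549 lung adenocarcinoma cells under basal conditions with no added stimulus; test concentration not given here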
Lefty1 = Lefty1 binders on small-molecule microarrays, primary screen, biochemical, small-molecule microarray, 635/667 nm fluorescence (AID 1139); settings: small-molecule microarray binding, fluorescence 635/667; higher = more signal
[8] = test system: wheat germ agglutinin (Triticum aestivum), Alexa647-labelled; experiment: wheat germ agglutinin binders on compound microarrays, profiling panel, artefact control for SMM control-protein annotation, biochemical, small-molecule microarray, 635/667 nm fluorescence (AID 1140); settings: WGA-A647 binding, 635 nm fluorescence, higher = more signal;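 also: score merges 667 nm feature emission with signal to noise over triplicate slides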
[9] = biological target: Luciferin 4-monooxygenase (Photinus pyralis) (UniProt P08659); experiment: firefly luciferase enzyme inhibitors, primary screen, biochemical, luminescence, purified enzyme, 2006 set (AID 1141); settings: SteadyGlo luminescence, 30 min, higher = more signal, called active from +8 up or from −8 down;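 also: cell-free assay with purified firefly luciferase at 100 ng per well in PBS; test concentration not given here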
[10] = test system: Wnt5a (protein binding on small-molecule microarray); experiment: Wnt5a binders on small-molecule microarray, primary screen, biophysical, 635/667 nm fluorescence (AID 1142); settings: 635 nm fluorescence, higher = more signal;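 also: fluorescence read at 667 nm with signal to noise per printed feature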
[11] = cell viability in Huh7 cells, primary screen, cytotoxicity control for HCV replication inhibitor project, CellTiter-Glo luminescence, basal, 48 h (AID 1143); settings: Huh7 HCV replicon, higher = more signal, called active from +8 up or from −8 down;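 also: Huh7 hepatoma cells carrying a hepatitis C replication reporter with no stimulus; test concentration not given here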
[12] = P. aeruginosa biofilm formation inhibitors, primary screen, PAO1 strain, BacTiter-Glo luminescence, LB-PBS (AID 1144); settings: 12 h, higher = more signal
[13] = CREB reporter modulators without forskolin, primary screen, cell-based, PC12, CRE-LacZ reporter, unstimulated (AID 1145); settings: no forskolin, luminescence, 4.5 h, higher = more signal, called active from +8 up or from −8 down
[14] = CREB reporter modulators under forskolin, primary screen, cell-based, PC12, CRE-LacZ reporter, forskolin-stimulated (AID 1146); settings: luminescence, 4.5 h, higher = more signal, called active from +8 up or from −8 down;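 also: PC12 cells with 6xCRE LacZ reporter stimulated by forskolin 10 µM; beta-galactosidase reporter signal reflecting CREB driven transcription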
[15] = biological target: Streptavidin (Streptomyces avidinii) (UniProt P22629); experiment: streptavidin binders on small-molecule microarray, primary screen, artefact control for SMM compound annotation, biophysical, 635/667 nm fluorescence (AID 1147); settings: streptavidin binding, higher = more signal;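 also: signal reflects streptavidin binding to arrayed compounds as a control protein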
[16] = small-molecule binders of probe aInhba, primary screen, biochemical, small-molecule microarray, 635/667 nm fluorescence (AID 1148); settings: higher = more signal;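 also: score merges 667nm spot fluorescence with signal-to-noise for antibody binding to printed compounds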
Torsin-1A (Homo sapiens) [17] = biological target: Torsin-1A (Homo sapiens) (UniProt O14656); experiment: torsin A binders from cell lysate, primary screen, small-molecule microarray, wild-type, 635/667 nm (AID 1149); settings: COS7 hTOR1A-WT lysate, 635 nm fluorescence, higher = more signal
Torsin-1A (Homo sapiens) [18] = biological target: Torsin-1A (Homo sapiens) (UniProt O14656); experiment: small-molecule binders of mutant TOR1A in lysate, primary screen, cell lysate, small-molecule microarray, COS7 lysate, 635/667 nm fluorescence (AID 1150); settings: COS7 hTOR1A mutant lysate, 635 nm fluorescence, higher = more signal;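 also: score pools 667 nm emission and signal to noise measuring lysate protein binding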
[19] = test system: Sonic hedgehog protein (Shh); experiment: small-molecule binders of Shh protein, primary screen, biochemical, small-molecule microarray, 635/667 nm fluorescence (AID 1151); settings: small-molecule microarray binding, 635 nm fluorescence; higher = more signal;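 also: Shh protein binding to compounds spotted on small-molecule microarray slides; score combines spot fluorescence intensity with signal-to-noise across triplicate slides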

Torsin-1A (Homo sapiens), sequence (O14656 whole entry, looked up): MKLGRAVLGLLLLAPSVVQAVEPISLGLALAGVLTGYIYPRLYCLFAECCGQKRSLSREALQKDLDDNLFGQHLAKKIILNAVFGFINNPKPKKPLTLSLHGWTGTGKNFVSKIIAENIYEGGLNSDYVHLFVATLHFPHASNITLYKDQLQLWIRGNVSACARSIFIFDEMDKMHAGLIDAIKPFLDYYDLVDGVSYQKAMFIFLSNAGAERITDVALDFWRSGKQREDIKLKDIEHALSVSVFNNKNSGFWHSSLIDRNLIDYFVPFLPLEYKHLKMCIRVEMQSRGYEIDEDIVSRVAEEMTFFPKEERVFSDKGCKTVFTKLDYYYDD
Focal adhesion kinase 1 (Homo sapiens), sequence (Q05397 whole entry, looked up): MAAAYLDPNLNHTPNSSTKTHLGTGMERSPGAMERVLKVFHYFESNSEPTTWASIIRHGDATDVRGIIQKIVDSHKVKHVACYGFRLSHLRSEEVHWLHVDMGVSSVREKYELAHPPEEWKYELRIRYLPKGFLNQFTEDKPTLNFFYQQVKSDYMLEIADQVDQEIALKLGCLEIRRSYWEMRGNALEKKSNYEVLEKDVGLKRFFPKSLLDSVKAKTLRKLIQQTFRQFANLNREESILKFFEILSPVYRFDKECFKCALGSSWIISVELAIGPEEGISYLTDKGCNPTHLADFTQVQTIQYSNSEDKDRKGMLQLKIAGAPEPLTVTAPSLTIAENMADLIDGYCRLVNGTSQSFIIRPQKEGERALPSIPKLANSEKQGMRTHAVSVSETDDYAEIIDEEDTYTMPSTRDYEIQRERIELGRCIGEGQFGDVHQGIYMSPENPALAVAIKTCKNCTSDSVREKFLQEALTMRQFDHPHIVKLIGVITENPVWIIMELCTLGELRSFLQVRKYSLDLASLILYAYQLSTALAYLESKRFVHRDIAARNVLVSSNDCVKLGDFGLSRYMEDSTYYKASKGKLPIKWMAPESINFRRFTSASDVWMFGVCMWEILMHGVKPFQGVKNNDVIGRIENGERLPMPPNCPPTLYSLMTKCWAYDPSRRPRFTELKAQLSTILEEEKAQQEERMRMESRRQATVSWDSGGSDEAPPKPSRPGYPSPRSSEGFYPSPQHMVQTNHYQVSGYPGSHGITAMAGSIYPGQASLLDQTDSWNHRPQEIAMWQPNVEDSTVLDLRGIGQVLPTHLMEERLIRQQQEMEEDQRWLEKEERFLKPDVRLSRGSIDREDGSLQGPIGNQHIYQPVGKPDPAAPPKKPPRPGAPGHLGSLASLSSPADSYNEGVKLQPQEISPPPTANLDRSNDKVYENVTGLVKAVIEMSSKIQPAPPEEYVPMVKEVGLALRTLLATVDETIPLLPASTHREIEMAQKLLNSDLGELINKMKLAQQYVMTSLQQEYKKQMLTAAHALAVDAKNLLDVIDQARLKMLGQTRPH
Follistatin (Homo sapiens), sequence (P19883 whole entry, looked up): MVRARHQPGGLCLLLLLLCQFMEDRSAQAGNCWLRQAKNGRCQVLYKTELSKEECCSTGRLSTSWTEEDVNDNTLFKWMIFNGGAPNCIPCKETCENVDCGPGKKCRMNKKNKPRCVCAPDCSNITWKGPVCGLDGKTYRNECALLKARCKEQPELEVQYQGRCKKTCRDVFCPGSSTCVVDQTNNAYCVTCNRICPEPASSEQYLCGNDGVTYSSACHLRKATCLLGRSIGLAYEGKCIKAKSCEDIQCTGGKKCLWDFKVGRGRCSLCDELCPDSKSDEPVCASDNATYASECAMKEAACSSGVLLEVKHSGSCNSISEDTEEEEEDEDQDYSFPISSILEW
Streptavidin (Streptomyces avidinii), sequence (P22629 whole entry, looked up): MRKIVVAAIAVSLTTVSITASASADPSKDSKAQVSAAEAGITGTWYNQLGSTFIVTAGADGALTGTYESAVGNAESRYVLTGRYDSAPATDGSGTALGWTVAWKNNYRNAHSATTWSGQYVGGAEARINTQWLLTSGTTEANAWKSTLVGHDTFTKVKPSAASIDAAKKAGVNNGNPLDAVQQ
Luciferin 4-monooxygenase (Photinus pyralis), sequence (P08659 whole entry, looked up): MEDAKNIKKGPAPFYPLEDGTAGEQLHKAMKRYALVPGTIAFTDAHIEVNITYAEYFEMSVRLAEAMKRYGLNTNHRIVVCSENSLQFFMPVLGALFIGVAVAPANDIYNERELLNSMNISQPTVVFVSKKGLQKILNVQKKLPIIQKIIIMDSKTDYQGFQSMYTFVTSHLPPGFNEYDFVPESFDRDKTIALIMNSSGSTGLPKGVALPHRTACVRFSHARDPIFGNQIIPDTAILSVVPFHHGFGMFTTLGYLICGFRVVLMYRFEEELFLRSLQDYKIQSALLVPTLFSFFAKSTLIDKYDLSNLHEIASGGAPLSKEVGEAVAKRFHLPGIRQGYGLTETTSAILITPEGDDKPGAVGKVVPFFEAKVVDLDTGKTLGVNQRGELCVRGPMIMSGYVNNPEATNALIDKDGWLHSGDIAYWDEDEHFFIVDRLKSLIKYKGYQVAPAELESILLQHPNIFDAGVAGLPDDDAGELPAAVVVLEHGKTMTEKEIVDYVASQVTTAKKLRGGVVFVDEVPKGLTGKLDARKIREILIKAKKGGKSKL
Fibroblast growth factor 2 (Homo sapiens), sequence (P09038 whole entry, looked up): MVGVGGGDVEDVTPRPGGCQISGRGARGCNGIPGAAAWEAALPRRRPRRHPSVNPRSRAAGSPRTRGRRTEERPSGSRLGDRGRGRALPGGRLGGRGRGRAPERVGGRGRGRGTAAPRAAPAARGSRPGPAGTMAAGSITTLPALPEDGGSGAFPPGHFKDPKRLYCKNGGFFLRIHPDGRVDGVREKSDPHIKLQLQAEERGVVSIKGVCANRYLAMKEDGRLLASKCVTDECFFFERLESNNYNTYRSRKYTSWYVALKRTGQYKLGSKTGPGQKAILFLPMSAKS

| Compound | composite z-score [1] | composite z-score [2] | composite z-score [3] | composite z-score [4] | composite z-score [5] | composite z-score [6] | z-score [7] | composite z-score (Lefty1) | composite z-score [8] | z-score [9] | composite z-score [10] | z-score [11] | z-score [12] | z-score [13] | z-score [14] | composite z-score [15] | composite z-score [16] | composite z-score (Torsin-1A (Homo sapiens) [17]) | composite z-score (Torsin-1A (Homo sapiens) [18]) | composite z-score [19] |
| --- | --- | --- | --- | --- | --- | --- | --- | --- | --- | --- | --- | --- | --- | --- | --- | --- | --- | --- | --- | --- |
| C=C(CCCC)C(=O)CC[C@H](OC(=O)c1ccccc1-c1ccccc1C(=O)O)c1ccccc1OCCO | 1.51 | 0.341 | -0.218 | 0.412 | 0.419 | 0.448 | 0.58 | 0.311 | -0.107 | -1.82 (inactive) | -0.131 | -0.397 (inactive) | -0.447 (inactive) | 5.04 (inactive) | 5.73 (inactive) | -0.759 | -0.179 | 1.03 | 0.221 | 2.07 |
| CC(C)CNC(=O)[C@@]1(c2ccc([N+](=O)[O-])cc2)CC(=O)N(C2CCCCC2)[C@@H]1c1ccc(CO)cc1 | 1.91 | 1.23 | -0.0282 | 0.583 | 0.536 | 1.04 | 0.214 | -0.35 | 0.29 | -0.977 (inactive) | 0.335 | -2.21 (inactive) | 0.901 (inactive) | 0.585 (inactive) | 0.142 (inactive) | -0.0755 | -0.153 | 0.442 | 0.0881 | -0.158 |
| CC=CC(O)C1C=CC2C(=O)NC(=O)C2N1Nc1ccccn1 (stereo not given) | 1.41 | 0.497 | 0.381 | 0.657 | 1.02 | 0.352 | 0.514 | 0.585 | 0.0489 | -0.0429 (inactive) | -0.11 | 1.11 (inactive) | -0.587 (inactive) | -0.329 (inactive) | 0.701 (inactive) | 0.149 | -0.0645 | 0.599 | -0.164 | 0.77 |
| [N-]=[N+]=NC[C@H](Cc1ccccc1)NC(=O)c1ccccc1 | 0.568 | -0.165 | 0.161 | -0.0208 | -0.487 | -0.0599 | 1.21 | -0.156 | 0.736 | -0.53 (inactive) | -0.022 | -0.34 (inactive) | 0.138 (inactive) | 0.6 (inactive) | -0.308 (inactive) | 0.148 | -0.0695 | 0.601 | 0.265 | -0.0168 |
| C=C[C@@H](OC)[C@H](OC(=O)Nc1ccc(OC)cc1)c1ccc(OC)c(O)c1 | 0.122 | -1.06 | -0.384 | -1.1 | 0.0112 | -0.685 | 0.232 | -0.396 | -0.0358 | -0.737 (inactive) | -0.451 | -0.749 (inactive) | -0.327 (inactive) | 0.702 (inactive) | 0.177 (inactive) | -0.833 | -0.166 | -2.5 | -1.12 | 0.63 |
| CN1C(=O)C2C(C1=O)C1C=C(CCCO)C2C(C2CC2)N1Cc1cc2c(cc1Br)OCO2 (stereo not given) | 2.92 | 0.788 | 0.481 | 0.919 | 0.4 | 0.0867 | -0.401 | 0.317 | 0.555 | -0.0255 (inactive) | 0.0949 | -1.57 (inactive) | -0.0766 (inactive) | 1.26 (inactive) | 2.6 (inactive) | 0.838 | 0.0569 | 1.2 | 1.5 | 0.265 |
| C[C@]1(C(=O)O)c2ccccc2C(=O)N(Cc2ccc(OC(F)(F)F)cc2)[C@H]1c1ccc(CO)cc1 | 1.1 | 0.409 | 0.609 | 0.0748 | -0.156 | -0.381 | 0.447 | -0.685 | 0.596 | 0.0795 (inactive) | 0.386 | -0.17 (inactive) | -0.526 (inactive) | 0.118 (inactive) | -0.48 (inactive) | -0.129 | 0.053 | 0.45 | 0.522 | -0.261 |
| CN1C(=O)C2C=CC(C(O)c3ccc(I)cc3)N(Nc3ccccc3)C2C1=O (stereo not given) | 0.276 | 1.22 | -0.161 | 1.02 | 1.19 | 0.979 | 0.255 | 0.465 | 0.86 | -0.431 (inactive) | 0.377 | 0.134 (inactive) | -0.507 (inactive) | 1.77 (inactive) | 1.34 (inactive) | 1.76 | -0.0209 | 0.338 | 0.696 | -0.0996 |
| COc1ccc([Si](C)(C)[C@H]2[C@H](CCO)O[C@@]3(C(=O)N(Cc4ccccc4)c4ccc(N5CCOC5=O)cc43)[C@@H]2C)cc1 | 0.783 | 0.981 | 0.0096 | 0.773 | 0.701 | 1.11 | 0.571 | 0.385 | 0.986 | 0.446 (inactive) | 0.0771 | -4.87 (inactive) | -0.521 (inactive) | 2.11 (inactive) | -0.726 (inactive) | 1 | 0.0756 | -0.112 | -0.12 | 1.16 |
| C=C[C@@H](C)[C@@H](OC(=O)Nc1ccc(SC)cc1)c1ccc(OCCO)cc1 | 1.51 | 1.21 | 0.462 | 0.719 | 0.0078 | 0.0877 | -1.64 | 0.191 | 1.04 | -4.2 (inactive) | 0.382 | -3.1 (inactive) | -0.882 (inactive) | 0.236 (inactive) | -0.162 (inactive) | 0.929 | -0.151 | 0.495 | 1.04 | 0.487 |
| COCCOC(=O)N1C(=O)[C@@]2(c3cc(C#Cc4ccc(OC)cc4)ccc31)[C@H](C(=O)NC[C@H](O)c1ccccc1)[C@H]1C(=O)O[C@H](c3ccccc3)[C@H](c3ccccc3)N1[C@@H]2c1ccc(OCCO)cc1 | 1.24 | 1.2 | -0.103 | 0.801 | 1.29 | 1.01 | -1.77 | 1.15 | 0.815 | -0.459 (inactive) | 0.76 | -5.48 (inactive) | -1.73 (inactive) | -1.42 (inactive) | -0.544 (inactive) | 0.277 | 0.0184 | 0.161 | 0.963 | 1.62 |

— PubChem BioAssay
